The source of these data is PubChem BioAssay (NCI).

What all share (assay): NCI-60 one-dose screen, 48 h (100 = growth as untreated, 0 = no growth, -100 = all killed)
Common to all, as to conditions: 10 µM

Test [1] concerns SR leukemia.
In test [2] the test system is RPMI-8226 leukemia.
Test [3] deals with OVCAR-8 ovarian.
For test [4], the system named is OVCAR-5 ovarian.
Test [5] has as its system OVCAR-4 ovarian.
The subject of test [6] is SK-OV-3 ovarian.
Test [7] concerns IGROV1 ovarian.
The subject of test [8] is OVCAR-3 ovarian.
Test [9] relates to HS 578T breast.
Test [10] concerns NCI/ADR-RES ovarian.
Test [11] concerns T-47D breast.
Test [12] relates to BT-549 breast.
Test [13] relates to MDA-MB-435 melanoma.
Test [14] deals with SW-620 colon.
Test [15] relates to MCF7 breast.
The test system of test [16] is HCT-116 colon.
Test [17] deals with HCC-2998 colon.
For test [18], the system named is KM12 colon.

The panel holds about 83,000 compounds, 20% with a hit somewhere; the sample as a whole holds those more often.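 Cell lines were cultured in 96-well plates, exposed to a single compound concentration, and assessed for percent growth 48 hours later.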 A number with no mark means an inactive call. Active and inactive are the calls of the source. How the source made its calls: active means growth percent below 10; inactive means the rest.

On to `CCC(OC(=O)CC(C)C)c1ccccc1` (configuration not stated), for which the growth in test [1] was 101%; in test [2], 105%; in [3] it was 93.4%; in [4] it was 104%; in test [5] it was 112%; in [6], 102%. The growth in test [7] is 111%; in [8], 107%; in [9], 104%; in test [10] it was 98.8%; in test [11], 84.5%; in test [12], 101%. In addition, the growth in test [13] is 104%; in [14], 105%; in test [15] it was 94.3%; in [16], 107%; in [17] it was 101%; in test [18], 107%.

`Cc1nc2sccn2c1-c1csc(Nc2cccc(Cl)c2C)n1`: the growth in test [1] was 17.7%; in test [2] it was 45%; in test [3], 65.6%; in test [4] it was 77.9%; in test [5] it was 45.7%; in test [6], 79.1%. Also, the growth in test [7] was 62%; in test [8], 64.3%; in [9], 53.1%; in test [10], 41.6%; in test [11], 36.2%; in test [12], 43.9%. In addition, the growth in test [13] was 7.55% (active); in test [14], 49.1%; in test [15], 38.1%; in test [16], 46.1%; in test [17] it was 69%; in [18] it was 50.8%.

For `O=[N+]([O-])c1ccc(Br)o1`, the growth in test [1] is 108%; in test [2] it was 106%; in test [3], 108%; in test [4], 95.4%; in [5], 122%; in test [6], 104%. In addition, the growth in test [7] is 101%; in test [8], 111%; in [9], 113%; in test [10], 99.5%; in [11], 91.3%; in test [12], 97%. Further, the growth is 109% in [13]; 109% in [14]; 95.7% in [15]; 101% in test [16]; 95% in test [17]; 99.1% in test [18].

For the molecule `COc1cccc(-c2nnc(COc3ccc(-c4nc5ccccc5[nH]4)cc3OC)o2)c1`, the growth was 7.26% (active) in test [1]; 51% in [2]; 67.3% in test [3]; 119% in test [4]; 103% in test [5]; 107% in [6]. Moreover, the growth was 101% in [7]; 102% in [8]; 102% in test [9]; 89% in [10]; 73.6% in test [11]; 81.7% in test [12]. In addition, the growth in test [13] is 94.9%; in test [14], 110%; in test [15] it was 73.6%; in test [16], 73%; in test [17] it was 105%; in test [18], 98%.

For the molecule `COc1cc(CSc2nc3ccc(C)cc3c(=O)n2Cc2ccccc2)cc(OC)c1OC`, the growth in test [1] is 18%; in test [2], 54.1%; in test [3] it was 35.2%; in [4] it was 45.4%; in test [5] it was 53.1%; in test [6], 23.9%. Further, the growth was 24.3% in test [7]; -22.7% (active) in test [8]; 20.7% in test [9]; 12.7% in test [10]; 34.1% in test [11]; 34.8% in [12]. Besides, the growth in test [13] was -5.84% (active); in test [14] it was 25.8%; in test [15] it was 18%; in test [16], 25.2%; in test [17], 43%; in [18], 25.3%.

Turning to `CC(=O)/C(=C\c1ccc(Cl)cc1)c1ccccc1`, the growth in [1] is 6.01% (active); in test [2], 19%; in [3], 15.2%; in test [4] it was 51.5%; in test [5], 57.7%; in test [6], 39.1%. For the same molecule, the growth in [7] is 28.5%; in test [8], -8.06% (active); in test [9], 23.8%; in test [10], 30.7%; in [11] it was 47.8%; in [12], 14.5%. The growth in test [13] is -35.2% (active); in [14], 25.6%; in [15], 9.45% (active); in test [16] it was 5.06% (active); in test [17], 3.78% (active); in [18] it was 10.1%.

For the molecule `CCOC(=O)c1cc2c(n1Cc1ccccc1)-c1oncc1CC2`, the growth in test [1] is 13.1%; in test [2], 67.1%; in test [3], 97%; in test [4], 97.4%; in [5], 105%; in test [6], 92%. The growth is 42.4% in test [7]; -0.497% (active) in test [8]; 76.8% in [9]; 45.3% in [10]; 93.8% in test [11]; 92.7% in test [12]. Further, the growth in test [13] is -27.4% (active); in test [14], 32.9%; in test [15], 80.3%; in test [16], 89%; in test [17] it was 83.6%; in test [18] it was 31.4%.

`O=C(Nc1ccc(CN2CCOCC2)cc1)c1ccc(-c2cc(Cl)ccc2Cl)o1`: the growth in test [1] is -12.9% (active); in test [2], -5.45% (active); in test [3] it was 36%; in [4], 72.1%; in test [5] it was 50.6%; in [6], 81.5%. The growth was 34% in test [7]; 70.9% in test [8]; 72.2% in test [9]; 46.9% in [10]; 34.7% in test [11]; 102% in [12]. Also, the growth in test [13] was -10.5% (active); in [14], -2.26% (active); in test [15] it was -34.1% (active); in test [16] it was 22.3%; in [17] it was -83.5% (active); in test [18] it was 8.82% (active).

Turning to `COC(=O)[C@]12CC[C@@H](C)[C@H](C)[C@@H]1C1=CC[C@@H]3[C@@]4(C)CC(=O)[C@H](O)[C@@](C)(CO)[C@@H]4C(=O)C[C@@]3(C)[C@]1(C)CC2`, the growth in test [1] is -51.3% (active); in [2] it was -32.2% (active); in [3], -8.97% (active); in test [4] it was 50.7%; in test [5] it was 13.8%; in test [6], 3.85% (active). For the same molecule, the growth is -27.7% (active) in test [7]; -27.3% (active) in [8]; -1.78% (active) in test [9]; -24.3% (active) in test [10]; -15.8% (active) in test [11]; -31.4% (active) in test [12]. Also, the growth in test [13] was 11.4%; in test [14], 1.83% (active); in test [15] it was -13.4% (active); in test [16], -43.1% (active); in [17], -61.1% (active); in test [18], -37.3% (active).
